Compound activity from PubChem BioAssay.
Sampled rows, rich in hits. Any-hit rate of the full collection: about 2.9%.
FH mod: Identification of activators of human fumarate hydratase by quantitative high-throughput screening; Potency, µM (doses to about 79.9 µM), inactives show top-dose activity change, negative = inhibition, usual class: inhibitors; 54,000 tested, 0.22% active; FH coupled MDH/diaphorase resazurin fluorescence, 15 min; Fumarate hydratase, mitochondrial (Homo sapiens), P07954; note: potency is the fitted concentration of half-maximal effect; % is set by controls: 0 for no effect and ±100 for the full control effect; the screen sought activators but most active calls are inhibition curves; nearly all actives have a fitted effect of over 45% in size
Target sequence (P07954 whole entry, looked up): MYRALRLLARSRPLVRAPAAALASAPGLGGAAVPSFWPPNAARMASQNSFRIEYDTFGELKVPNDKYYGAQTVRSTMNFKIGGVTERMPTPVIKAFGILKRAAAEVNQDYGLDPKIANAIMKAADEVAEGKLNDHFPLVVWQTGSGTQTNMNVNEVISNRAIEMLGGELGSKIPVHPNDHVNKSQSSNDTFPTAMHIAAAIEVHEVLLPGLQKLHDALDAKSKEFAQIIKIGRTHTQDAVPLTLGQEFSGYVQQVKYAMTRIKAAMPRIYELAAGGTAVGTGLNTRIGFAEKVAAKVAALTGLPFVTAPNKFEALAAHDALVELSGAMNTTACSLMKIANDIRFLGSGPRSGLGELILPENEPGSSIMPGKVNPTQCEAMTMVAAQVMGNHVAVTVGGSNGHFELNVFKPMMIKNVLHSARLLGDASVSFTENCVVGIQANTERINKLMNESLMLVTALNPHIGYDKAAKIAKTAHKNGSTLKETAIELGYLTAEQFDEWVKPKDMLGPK
SKOV3 invasion: ovarian cancer metastasis inhibition, 3D TME model. SKOV3ip1-GFP adhesion/invasion on 3D omental model, fluorescence. Potency, µM (titrated, usually from 45.8 µM), for inactives: at the highest dose activity change, negative = inhibition, most hits filed as inhibitors. 46,000 tested, 0.1% active. AID 1963576;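 note: potency is the fitted concentration of half-maximal effect; plate controls were DMSO wells for no effect and tomatine positive control wells for full effect; nearly all actives have a fitted effect of over 65% in size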
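Adhesion/invasion was scored as fixed GFP-labeled SKOV3ip1 cell counts (488/509 nm), normalized to DMSO and tomatine controls. Cancer cells in serum-free medium, with four compound doses (0.36-46 umol/L), sat 2 hr at RT then 16 hr at 37 C on a 48 hr fibroblast/mesothelial/ECM culture.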
DRV1 agonist: agonists of human resolvin D1 receptor DRV1 (GPR32); O75388; CHO-K1 GPR32 beta-arrestin PathHunter luminescence, 90 min; zero percent set by DMSO-only wells; activation, % at 76.9 µM; 48,000 tested, 2.5% active;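 active = activation of at least 60% and not above a set upper limit, about 1 call in 100 departs from these limits; inconclusive = activation of 40% to 60%, or above that upper limit; inactive = activation under 40%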; note: 0% is about no effect
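Using DMSO wells as EC0, agonist-induced signal was taken as chemiluminescence from beta-Gal reconstituted upon beta-arrestin recruitment to GPR32 in CHO-K1 cells after 90 min compound treatment.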
GALC G270D up: enhancers of human galactocerebrosidase G270D mutant activity in cells | 145M-Twi-hGALC-G270D cells, HMU-beta-Gal fluorescence, 48 h | Potency, µM (series often up to 57.5 µM), most hits filed as activators | 45,000 tested, 0.1% active | AID 1159614; note: potency is the fitted concentration of half-maximal effect; 0% is about no effect; nearly all actives have a fitted effect of over 65% in size
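qHTS, 1536-well; 145M-Twi-hGALC-G270D cells (WT line also made) in DMEM/F12 + 10% FBS; compound incubation on live cells; HMU-β-gal 0.1 mM final, pH 5.2, NaTC; carbonate stop; fluorescence increase = enhanced residual activity.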
The depositor's hits bear a star; i = inactive; ? = inconclusive; . = no result given; [ ] = remark or other dose. Unless noted, calls come from the whole dose curve; as a rule, active = well fitted curve in the direction sought with a large enough effect; inconclusive = small, poorly fitted or top-dose-only effect, or another doubt; inactive = no such curve, though single readings can be large; an effect the other way counts as inactive or inconclusive.

SMILES	FH mod	SKOV3 invasion	DRV1 agonist	GALC G270D up
CC(C)n1c(=N)c(C(=O)NCc2cccnc2)cc2c(=O)n3ccccc3nc21	5%	-15%	-7	4µM*
CCn1c(=O)cc(OCC(=O)NCc2ccccc2Cl)c2ccccc21	2%	-4%	71*	i
Cc1cccc(NC(=O)CSc2nc3ccc(NC(=O)COc4ccccc4F)cc3s2)c1	-10%	-7%	-4	i
NS(=O)(=O)c1ccc(NC(=O)CN2C(=O)COc3ccc(Cl)cc32)cc1	-13%	19%	93*	i
Cc1noc(-c2ccc(-c3ccc(CC(=O)O)cc3)cc2)c1NC(=O)O[C@H](C)c1ccccc1Cl	-19%	.	.	.
O=C(COc1ccccc1[N+](=O)[O-])Nc1ccc(-c2nc3ccccc3s2)cc1	-4%	-11%	5	?
Cc1cc(F)ccc1-c1nc(NCCN=C(N)NC#N)nc2c1ccc(=O)n2-c1c(F)cccc1F	-10%	.	.	.
CCc1nc(SCc2cc(=O)c3cc(C)ccc3[nH]2)n[nH]1	7%	2%	0	i
COc1ccc(Cn2ccc3nc(C)c(C(=O)NCc4ccc(F)cc4)cc3c2=O)cc1	-15%	?	63*	i
CC(C)(C)c1ccc(S(=O)(=O)Nc2ccc(-n3ccnc3)cc2)cc1	-15%	.	.	.
CCOc1ccccc1N1CC(c2nc3ccccc3n2CCOc2ccc(OC)cc2)CC1=O (configuration not stated)	?	-13%	80*	i
CCc1ccc(NCc2cc3cc4c(cc3n(CC(=O)Nc3ccc(OC)cc3)c2=O)OCO4)cc1	-8%	8%	-68	i
CC(=O)OC1C(O)C(C)=C(CCC(C)CC(=O)O)C2(C)CCCC(C)(C)C12 (configuration not stated)	0%[53.3 µM]	.	.	.
CCN(CC)S(=O)(=O)c1ccc2c(c1)N(CC(=O)NCCCN1CCN(c3cc(Cl)ccc3C)CC1)C(=O)CO2	-11%	-26%	78*	i
O=C(C1OC1/C=C/c1ccc2c(c1)OCO2)N1CCCCC1 (configuration not stated)	1%	.	.	.
O=C(COc1ccccc1[N+](=O)[O-])Nc1cccc(-c2nc3ccccc3s2)c1	3%	0%	84*	i
COc1ccc(Cn2c(C(=O)O)c(CNCCc3cc(OC)ccc3OC)c3ccc(C)cc32)cc1	-37%	6%	106*	i
COc1ccc(CCNC(=O)C(=O)NCC(c2cccs2)S(=O)(=O)c2ccc(F)cc2)cc1 (configuration not stated)	-16%	3%	85*	i
CNC(=O)c1cc(Oc2ccc(NC(=O)Nc3ccc(Cl)c(C(F)(F)F)c3)cc2)ccn1	-19%	4%	92*	i
O=C(CCNS(=O)(=O)c1ccc2c(c1)CCN2C(=O)C1CC1)Nc1ccc(F)cc1F	7%	-28%	85*	i
COc1ccc(NC(=O)c2coc(=O)c3ccccc23)cc1OC	-25%	6%	-11	i
CCOc1ccccc1C1CC(=O)NC(C)=C1C(=O)OCc1ccc(C)cc1 (configuration not stated)	-21%	8%	60*	i
Fc1ccc(N2CCN(c3ncnc4onc(-c5ccc(Cl)cc5)c34)CC2)cc1	-10%	i	13	i
CC[C@@H](C)Nc1cc(C(=O)NC2CC3CC[C@@H](C2)N3c2ccc(C(=O)C3CC3)cn2)c(C)cc1C(N)=O (some centres not stated)	-11%	.	.	.
O=S(=O)(Nc1ccc(Br)cc1)c1ccc2nc(-c3ccccc3)[nH]c2c1	-24%	i	?	i
SMILES	FH mod	SKOV3 invasion	DRV1 agonist	GALC G270D up
CCOc1ccc(C2Nc3c(C)cccc3-c3cc(C)nn32)cc1 (configuration not stated)	?	2%	-8	25µM*
CCOc1ccc(CCNC(=O)CN2CCN(Cc3ccc(F)cc3Cl)C2=O)cc1OCC	-6%	6%	75*	i
COc1ccc(Cn2c(C(=O)O)c(CNCc3ccc(OC)cc3OC)c3ccc(C)cc32)cc1	-21%	1%	4	i
CCCCn1c(NCc2ccc(OC)cc2O)nc2ccccc21	-24%	10%	70*	i
CNC(=O)[C@H]1O[C@@H](n2cnc3c(NCc4cccc(I)c4)ncnc32)[C@H](O)C1O (some centres not stated)	-7%[53.3 µM]	.	.	.
COc1cccc(OCc2cc(=O)n3c(-c4ccccc4)csc3n2)c1	0%	20%	121*	i
CCOc1ccc(OCC)c(Nc2nc3ccccc3c3nnc(C)n23)c1	1%	i	-9	i
Cc1cc(C)cc(NC(=O)COc2cccc3c(=O)n(C)ccc23)c1	20%	i	86*	i
O=C(NCCc1csc(-c2ccc(F)cc2)n1)c1ccc(Br)o1	-21%	-5%	?	i
Clc1cccc(-n2ncc3c(NCCCc4ccccc4)ncnc32)c1	-18%	-18%	?	i
Cc1cccc(Oc2ccc3c(c2)Oc2ccccc2NC3=O)c1	-4%	i	95*	i
CC(C)(C)NCc1cc(Nc2ccnc3cc(Cl)ccc23)c2c(c1O)CCCC2	0%[0.673 µM]	.	.	.
Cc1cc(C)cc(OCC(=O)N2CCC(c3nc4ccccc4s3)CC2)c1	-17%	i	25	i
COc1ccc(OCC(=O)Nc2cc(-c3ccccc3F)nn2-c2ccccc2)cc1	-6%	-11%	91*	i
Cc1cc(O)c(C(C)C)cc1Cl	-14%[53.3 µM]	.	86*	i
C[C@@H]1O[C@@H](O[C@H]2[C@H](O)[C@@H](O)[C@H](OC[C@H]3O[C@@H](OC(=O)[C@]45CCC(C)(C)C[C@H]4C4=CCC6[C@@]7(C)C[C@@H](O)[C@H](O)[C@@](C)(CO)C7[C@H](O)C[C@@]6(C)[C@]4(C)CC5)[C@H](O)[C@@H](O)[C@@H]3O)O[C@@H]2CO)[C@H](O)[C@H](O)[C@H]1O (some centres not stated)	-13%[20.6 µM]	.	.	.
CC1CCC2(C=O)C(CO)=CCCC2C1(C)CC(=O)O (configuration not stated)	-11%	.	.	.
O=C1C(Cl)=C(NCCN2CCOCC2)C(=O)c2ncccc21	-19%[53.3 µM]	5.9µM*	.	.
